Screening results as filed in PubChem.
VCAM1 TNFa pot = potentiators of TNFa-induced VCAM1 expression, primary screen, imaging, HUVEC, TNFa stimulus, immunofluorescence; HUVEC TNFa-stimulated VCAM-1 immunofluorescence, high-content imaging; scaled per plate to unstimulated/TNFa-only wells; activation, % at 2 µM; 93,000 compounds, 0.19% hits; AID 808, 2007;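 active means activation above the screen mean plus 3 SD, with well images confirming the hit on visual review, cut at about 28% in these data, passing the limit was not always enough; inconclusive means activation above that limit but images do not confirm it; inactive means activation not above that limit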;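 further: signal is the number of cytoplasmic VCAM-1 stained grains per positive cell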
VCAM1 pot confirm = potentiators of TNFa-induced VCAM1 expression, confirmation, imaging, HUVEC, triplicate retest; 230 tested, under 10 active; HUVEC TNFa-stimulated VCAM-1 immunofluorescence imaging; activation, % at 2 µM; shares compounds with VCAM1 TNFa pot;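 active means activation above 30% in triplicate retests at 2 µM, then confirmed by visual review of the well images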;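 further: scaled per plate between unstimulated and TNFa-stimulated DMSO control wells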
Active calls of the source: *; ? = inconclusive. The entries come from a sample that favours hits as a whole.

SMILES	VCAM1 TNFa pot	others
CC(C)Cn1c(SCC(=O)NC2CCCc3ccccc32)nc(O)cc1=O (stereo unspecified)	0
CC(C)COc1ccc(C(=O)OCCN2CCOCC2)c(O)c1	9
CCOc1ccc(-c2nnn(CC(=O)NCc3ccc4c(c3)OCO4)n2)cc1	4
CN(CC(=O)NCc1ccncc1)S(=O)(=O)c1ccc(F)cc1	-100
Cn1c(-c2ccccc2O)cc2ccccc21	8
Cc1ccc(N2CC(C(=O)Nc3ccccc3C(=O)NC3CCCCC3)CC2=O)cc1 (stereo unspecified)	21
Cn1c(CNc2ccccc2O)nc2ccccc21	-59
Clc1ccc(Oc2nc3ccccc3n3cccc23)cc1	5
COCCn1c(C23CC4CC(CC(C4)C2)C3)n[nH]c1=S	-27
CSc1cc(C)n(-c2ccccc2)c(=S)c1C(C)=O	72*	VCAM1 pot confirm=-16
CCN(C1CCCCC1)S(=O)(=O)c1ccc(OC)c(C)c1	6
Cc1ccc2nnc(Cl)n2n1	-3
Cc1ccc(S(=O)(=O)NC2CCOC(C)(C)C2)cc1 (stereo unspecified)	-7
N#Cc1cc(Oc2ccc(Cl)cc2)c(N2CCOCC2)cc1C#N	12
COc1ccc(NC(=O)Nc2c(C)n(-c3ccccc3)c(=O)n2C)cc1OC	18
CCOC(=O)/C(=N\Nc1cccc(C(F)(F)F)c1)N(CCOC)CCOC	5
COc1cc(NS(=O)(=O)c2ccc(NC(=O)COc3ccc(C)cc3)cc2)nc(OC)n1	-7
COc1ccc2c(c1OC)C(=O)OC2Nc1ccccn1 (stereo unspecified)	54*	VCAM1 pot confirm=-13
NC(=O)C1CCN(C(=O)CSc2ccccn2)CC1	41*	VCAM1 pot confirm=-6
Cc1c(C(=O)O)oc2c3c(ccc12)OCCO3	3
COc1ccc(CN2CCN(S(=O)(=O)c3ccccc3)CC2)c(OC)c1	6
COc1ccc(C(=O)N2CCN(S(=O)(=O)c3ccccc3)CC2)c(OC)c1	-8
CC(=O)Nc1ccc(NC(=O)Cn2cnc3c(cnn3C(C)(C)C)c2=O)cc1	3
CCNC(=O)COC(=O)c1cc(=O)[nH]c2ccccc12	-9
COCCn1nnnc1CN(CCCN1CCOCC1)Cc1cc2c(C)ccc(C)c2[nH]c1=O	-4
SMILES	VCAM1 TNFa pot	others
CCOC(=O)Cc1nnc(NC(=O)COc2ccc(OC)cc2)s1	-1
CCCCNC(=O)CSc1nc2ccccc2c(=O)n1Cc1ccc2c(c1)OCO2	0
COCCn1c(SCC(=O)Nc2nnc(C)s2)nnc1-c1c[nH]c2ccccc12	5
CC1(C)Cc2c(cnn2-c2ccccc2)C(=O)/C1=N\NC(=O)c1ccccc1	34*	VCAM1 pot confirm=-18
COC(=O)C1=COC(C)C2CN3CCc4c([nH]c5ccccc45)C3CC12 (stereo unspecified)	6
CCN(CC)C(=O)CSc1nc(-c2cccs2)cc(-c2cccs2)c1C#N	50*	VCAM1 pot confirm=-20
COc1ccc(CN2CNc3nc4ccccc4n3C2)cc1	1
CC(C)(C)C1CCC2(CC1)C(Nc1cccc(C(F)(F)F)c1)=NC(=S)N2CC#N (stereo unspecified)	?	VCAM1 pot confirm=-10
Cc1nn(CC(O)CN2c3ccccc3Sc3ccccc32)c(C)c1Br (stereo unspecified)	-1
COc1cc(NC(=O)c2cccs2)c(C(=O)OCC(=O)NC(=O)NC(C)(C)C)cc1OC	-7
O=C(CN1C(=O)NC2(CCCCCCC2)C1=O)N1CCOCC1	-8
Cc1cc(C)c2c(n1)sc1c(N3CCN(CCO)CC3)ncnc12	?	VCAM1 pot confirm=-13
CC(C)Cn1cc(C(=O)NCCCOC(C)C)c2c3ccccc3n(C)c2c1=O	-9
COc1cccc2[nH]c3c(N4CC(C)CC(C)C4)ncnc3c12 (stereo unspecified)	3
CC(Oc1ccc(Cl)cc1Cl)C(=O)Nc1ccc(S(=O)(=O)Nc2cnc3ccccc3n2)cc1 (stereo unspecified)	-6
COc1ccc(-c2nnn(CC(=O)N(Cc3ccc(F)cc3)C(C(=O)NC3CCCC3)c3ccc(F)cc3)n2)cc1 (stereo unspecified)	4
Cc1ccc(N(Cc2ccco2)C(=O)c2cccc(S(=O)(=O)N(C)C)c2)cc1	-25
O=C1c2ccccc2C(=O)N1Cc1nc2ccccc2c(=O)n1CCCN1CCOCC1	-9
Cc1cc(C)c2c(N)c(C(=O)N3CCN(c4ncccn4)CC3)sc2n1	-22
Cn1c(CN2CCOCC2)nnc1SCC(=O)Nc1nccs1	-11
CC1(C)CC(=O)C2=C(C1)N(Cc1cccnc1)C(=O)C2(NC(=O)C1CC1)C(F)(F)F (stereo unspecified)	-6
CC(C)(C)OC(=O)N1CC(O)CC1C(=O)OCC(=O)c1ccccc1 (stereo unspecified)	21
Cc1cc(C)c2cc(CN(Cc3ccc4c(c3)OCO4)Cc3nnnn3Cc3ccco3)c(=O)[nH]c2c1	54*	VCAM1 pot confirm=-5
Oc1ccc2ccccc2c1/C=N/c1nccs1	10
CCCSc1ncnc2c1oc1ccccc12	2
SMILES	VCAM1 TNFa pot	others
COc1ccc(-c2nc(C#N)c(NCc3cccnc3)o2)cc1OC	4
CCOC(=O)CSc1nc(-c2ccccc2)nc2c1oc1ccccc12	-4
COc1ccc(-c2nc3ccccc3c(=O)n2CCN2CCOCC2)cc1	-9
COc1ccc(Cc2nn3c(-c4ccccc4Br)nnc3s2)cc1	7
CCc1nnc(NC(=O)CN2CCOCC2)s1	85*	VCAM1 pot confirm=-10
O=C(NCc1ccco1)c1ccccc1-c1nc(-c2ccccc2)no1	16
COc1ccccc1CN1C(=O)CCC1(C)C(=O)NCc1cccnc1 (stereo unspecified)	7
O=C(CCc1ccccc1)Nc1cc(C(F)(F)F)ccc1Cl	-7
CSc1cccc(NC(=O)c2c(Cl)cnn2C)c1	-33
COc1ccc(N2C(=O)CC(N3CCN(S(=O)(=O)c4c(F)cccc4F)CC3)C2=O)cc1OC (stereo unspecified)	57*	VCAM1 pot confirm=-15
Cc1ccc(-c2nnc(SCC(=O)CC(=O)Nc3ccccc3)n2C)cc1	5
COc1cc(C(=O)NCCCCCC(=O)O)cc(OC)c1OC	-4
NC(=O)C1CCN(C(=O)CCSc2ccccc2)CC1	5
COc1ccccc1N1CCN(C(=O)CSc2nnc(NC(=O)c3ccco3)s2)CC1	5
Cc1ccc(OCC(=O)NCc2ccco2)cc1C	-16
CCOC(=O)c1nnn(CC(=O)N2N=C(c3ccccc3)CC2c2ccccc2)c1C(=O)OCC (stereo unspecified)	17
CCCCn1nnc(NC(=O)c2cc3ccccc3o2)n1	7
CC(C)(C)n1[nH]c2c3c(ccc2c1=O)C(=O)c1ccccc1C3=O	37*	VCAM1 pot confirm=-4
CSc1nc2sc(-c3ccccc3)cc2c(=O)n1N	-36
C=Cn1c(C(=O)O)cc(CC)c1-c1ccccc1	-4
O=C1c2ccccc2C(=O)N1OCCOCCOCCON1C(=O)c2ccccc2C1=O	0
O=c1c2ccccc2nc(-c2ccoc2)n1CCc1ccccc1	-2
O=C(CSc1nnc(-c2ccccc2O)o1)N1CCc2ccccc2C1	32*	VCAM1 pot confirm=-10
Cc1ccc(-n2nnnc2-c2cnc(-c3cccnc3)nc2C(F)(F)F)cc1	52*	VCAM1 pot confirm=-10
COc1ccccc1-n1cnc2cc(NCc3cccs3)ccc21	-82
COc1ccccc1CNS(=O)(=O)c1ccc(NC(C)=O)cc1	-3
